# Data published in the supplement of paper PMC11417369.
# Whole data set: some 25,000 sequences, median “ln(normalized median fluorescence intensity)” near 6.7, cut for the highest 2% near 10. The full list was thinned out, with the highest values kept by preference.
# Test system: PfHDP1 homeodomain (GST-tagged)
# Assay: gcPBM binding intensity (ln(normalized median fluorescence intensity)); higher = stronger DNA binding
# Method in brief: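 Binding intensity is defined as the maximum Masliner-normalised natural-log median intensity across replicate spots for either probe orientation. It was measured on an Agilent 4 × 180k array of primer-extended double-stranded 36-bp intergenic genomic probes and negative controls, to which GST-tagged P. falciparum DNA-binding domains made in E. coli were applied for 1 h in 1× PBS with 1% milk, 0.2 mg/ml BSA, 0.5% salmon testes DNA and 0.03% Triton X-100. Detection was by Alexa488 anti-GST antibody and scanning at 488 nm.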
row,Sequence,gcPBM binding intensity (ln)
1,TACATATATTATTGCACACATATAAAATACCCCCAA [CACACA_site3895],10.8
2,GATATATAATATAATACACACATTTTATGAATGTAA [CACACA_site24],6.54
3,AAAATTTAATATAATGCACACATAAAAAAAAATTCA [CACACA_site8640],9.79
4,TTTTATAATATTTAAAGTACATTCTAAAAATATAAT [XGTACX_site8033],6.01
5,CATTTATATAAAGAATGTACACACAGAAATGCACAC [XGTACX_site4718],9.03
6,TTCATATAATTATATACATGCATAAATTCTAAGTAA [TGCATGCA_site622],6.78
7,TTTATTTATTATTAAAGTACTAAATTATATTATTAT [XGTACX_site2565],5.95
8,TATTCAACATAATATGCACACAAAAATTATGGAACG [CACACA_site8660],9.99
9,TTTATGAAACAGTGCACACATAAAAATATATACATA [CACACA_site2992],10.1
10,AAAAGTTGTATTTGCACACATAAAAAAAAGATATTA [CACACA_site3840],10.3
11,TCTTTTTTAATATAATATATTTTTATTAAGTAAATC [TGCATGCA_negctrl_site408],6.2
12,AATATAATATAATGCACACATAAACAAAAAAAAAAA [CACACA_site783],10.5
13,TTATCATTTGGACACGCACACACACCGAAAAAGAAA [CACACA_site8008],7.13
14,GAAAAATATATTCTGGTGCATGAATAAAATCATAAA,9.33
15,ATAAATATGTAAAAAACATGCAAAAAATTAAAGACA [TGCATGCA_site912],7.22
16,ATTAAAAAAATATAAACACACAAAAAAAAAATATAC [CACACA_site1100],7.06
17,ATCTTTCATCTACCAAGTACAAATTACTTTTTTTTT [XGTACX_site7001],6.79
18,TTTTTGTTATTATGTGTGCACATATATATATATATA,10.4
19,CATTATGTTGTAAATACACACATACATATACATACA [CACACA_site8143],6.76
20,TATATATTTTCTTTTGCACACTGTTTTCCTTTTTTT [CACACA_site2739],10.2
21,TATTATTTACTTATTGCACACATATAAAATATATTT [CACACA_site9017],10.2
22,ATATATATATATTGCACACACAATTATTATTATTAT [CACACA_site2299],10.6
23,TATATGTAGATTAAACGTACTTACAACGGAATTATC [XGTACX_site3036],6.67

row,Sequence,gcPBM binding intensity (ln)
1,ATATATATTTATATATATATATATATATATATGTAT [GTGCAC_negctrl_site220],7.92
2,AAAAAATAATAAATCACACATATTATATATATATAT [CACACA_site5838],8.94
3,AAAAAAAAATATATATATATATATATATTTATGTAT [GTGCAC_negctrl_site483],6.92
4,AAAATTAAAAATAACACACACATATATATATTTATA [CACACA_site2776],6.54
5,CTTATGTGCATACCTACACACTTACCTATATTTATA [CACACA_site7411],9.67
6,TATTTTATATGAGGCACACAAATTTTAATTGTTATT [CACACA_site725],5.99
7,ATAATATCTTTATGTGTGCACATATATATATATATA,10.5
8,AATGTAGAAATGGGTGCACACACATATATAATATAT [CACACA_site8799],10.2
9,TTTTTATTGCAATACTTATATTTTTTTATGATTAAA [TGCATGCA_negctrl_site147],10.1
10,TAAAATAGAAATATATGTACATATATATATGTATAT [XGTACX_site4134],6.4
11,TATAATGTATGTAGTGCACACCTCTATAATATATTA [CACACA_site8560],9.5
12,TATTATAATATATTTGTGCACATAATACCTCCGCTA [GTGCAC_site9570],10.9
13,TATAAACATTAAAGGTGTACAATTTAATTTCAATTT [XGTACX_site2944],6.28
14,TATATTTAGAATACAATCTTAAAGTTGAAATAAAAT [CACACA_negctrl_site1292],6.03
15,AATCATAAACATTATGCACACAAAAATAAAAAAAAA [CACACA_site8289],8.58
16,TACATAAACATTTATACACACATTATAAATACATAT [CACACA_site4386],6.74
17,TAGAATGTATGTAGTGCACACCTCTATAATATATTA [CACACA_site1873],10.5
18,AAATTAATATTATGTGCATGCACAAAGAGGAACGAC [TGCATGCA_site754],11.8
19,TATGTATTTTTATGCACACATGCGTGGCTTATATAA [CACACA_site387],10.5
20,AAAAATAGTCTTCTTGCACTTTTTAATTTATTTTAA [CACACA_negctrl_site1322],6.76
21,AAGAAAAAGACTTCATGAAAAAGAATTTTTTTAATT [TGCATGCA_negctrl_site473],5.86
22,AAAAAATTATACCTTTGTACATAAATAAAATATTAT [XGTACX_site418],6.23
23,CGCGAACATACATACACACACATATATATATCTGTA [CACACA_site4277],6.98

row,Sequence,gcPBM binding intensity (ln)
1,TTTTAATTATATTATGCACACACAATTGGAAAAAAA [CACACA_site8598],10.2
2,CTCTTGTCATTTTGCACACACACATGTATAGGTTAT [CACACA_site3057],11.1
3,TACATATAAACAATAACACACACCTAGGTACATGGA [CACACA_site8178],6.49
4,AATACAAAAAAAGGTACACACATAATATATTTATTA [CACACA_site2628],6.46
5,ATAATATTTTCTTCTTATTGAATGCTTTAAATTTAC [CACACA_negctrl_site1273],6.46
6,TTTTTTTATCAATGTTGTACTTTTTTTTTTTTCCAT [XGTACX_site8864],6.18
7,AATTATAATTAATAGAGTACTGAATATATATATATA [XGTACX_site8683],8.9
8,CTAAATTGTTAATAGAGTACATTTGTATAATATAAG [XGTACX_site594],6.44
9,ATATTTATTTATATTACACACATGTGCAATTAAACT [CACACA_site6928],10.7
10,CTCTTCTATATATAAGCATGCATTCATAATAATTTA [TGCATGCA_site679],7.04
11,TATATGAAAATGTTCATACACACATAAAAAAAAAAA [CACACA_site3237],6.41
12,CTATTTTATATGTGCACACATATACTCAGACAAATA [CACACA_site4761],10.6
13,AATATTTATTTTTTTGCACACATATTTTACATTTTA [CACACA_site3182],10.3
14,ATATTTAATGTTAATTGTACATATTATATATATATA [XGTACX_site6095],8.49
15,TTTATTTTATCATTTGCACACGCACGCCCACATAAA [CACACA_site353],10.6
16,TAAATTAATACCTATGCACACATTTTTTTTTTTAAA [CACACA_site1238],8.59
17,ATATATGATGTATTTGTGCACATATATATATTATTA [GTGCAC_site9471],10.7
18,TAATATTCAATTATACGTACACATATATATATATAT [XGTACX_site4245],9.22
19,CTTTTTTTTTTTTTTGCACACACATATATAAATATA [CACACA_site3950],10.6
20,TCACTTTTTATTAAATGTACATGCTTTCATTTTCAT [XGTACX_site8139],6.78
21,TATATATATTAAAAACGTACAAAATAAGAATTAATT [XGTACX_site5979],6.8
22,TTATGTTATATATACACACACAAAAGAAAAAAAAAA [CACACA_site2987],6.48
23,TCTTCATAAAAATAAAGTACATTATATATATAAATA [XGTACX_site3775],6.37

row,Sequence,gcPBM binding intensity (ln)
1,TAATATGAATATATATGTACATACAATTTGTTATAT [XGTACX_site5815],6.55
2,TGTTTGCTTATGTGTTAAATATATATATATATATAT [TGCATGCA_negctrl_site218],9.25
3,TTAATATGAAATAAATGTACATAATACATAATAAAA [XGTACX_site6194],6.44
4,CACACCATATAATATATATATATGTATATATTTATA [CACACA_negctrl_site397],6.58
5,TTTATGTGTATGTTTACACACATAAAAAAATATATG [CACACA_site3039],6.54
6,AACACTTTAATTTATGCACACATATGGAACAACAGC [CACACA_site8241],10.2
7,GAATAAATTAAAAATGCACACTTTGATGGGTACATT [CACACA_site5220],8.68
8,ATTTTGTGCGCACACACATGCAAAAAGAAATATGAT [TGCATGCA_site261],10.5
9,ACACATAAATGAATAAATAAATAAATATAAATATAA [CACACA_negctrl_site1784],6.21
10,GAAAACGTTTGAAGTTGTACATATGTATAAAAAGAA [XGTACX_site2304],7.74
11,TATACATATGTATGCACACATACATACCCATATAAT [CACACA_site5842],9.42
12,CATGCTTATATGTGCACACACAAAAGAAAAGAAAAA [CACACA_site1655],11
13,CAATTAAATATATGAACACACATGTGAACTTTCTAT [CACACA_site3977],6.36
14,CTTTTTTTAATATGCACACATATATTTTATATATTA [CACACA_site2077],10.3
15,AAAATGTATTCTCTCATGCACACTTTCTTTAAGGGA [CACACA_site2196],8.5
16,TTTATATTTTAAAAAATAATATTATGTATTTTTAAA [TGCATGCA_negctrl_site507],6.01
17,CAGTTAATGTTGGTACTTTATATAAAAATGATATGA [CACACA_negctrl_site1600],6.67
18,TCTACATATTAATTATGTACGAATTATTATTAGTAA [XGTACX_site6924],6.03
19,TATTTTTATTATATGGTGCATATATACATACATATA,9.96
20,TAAATAATAATAAATGTGCACAGGTATTAACAAAAA [GTGCAC_site9988],10.6
21,TAACTTAATATTAATGCACACAATTTATATATATAT [CACACA_site3903],10.4
